Assay results taken from the supplement of paper PMC10849652.
About 7,900 targets were measured; listed, in parts, are those with a hit and a random draw of the rest. About 0.6% of all pairs of compound and target were hits.

Tests used:
Assay in all cases: log2 fold change, soluble protein after heating vs DMSO (PISA); higher = thermal stabilisation; K562 cells, 10 uM, 30 min; active = over 0.2 and 3.5 SD of the protein, either way, in both replicates (recomputed)
[1] = compound: COC1=CC=C(C=C1)CN2C=CC3=C2C=C(C=C3)C(=O)NO
Procedure, shortened: (§1)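 K562 cells at 2×10^6 cells/mL were given 10 μM compound for 30 min. Aliquots then went through 3 min of heating across 48°C-58°C, were pooled, and were extracted in PBS with 0.5% NP-40 at 4°C, and the supernatant after 21,000xg for 90 min was quantified by TMTpro 16plex LC-MS/MS with channel sums equalised. Thermal stability relative to control samples, from duplicates, is given as log2 fold change.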

filanesib = compound: CON(C)C(=O)N1N=C(c2cc(F)ccc2F)S[C@@]1(CCCN)c1ccccc1 [filanesib]
Procedure, shortened: as §1

zotarolimus = compound: CO[C@H]1C[C@@H]2CC[C@@H](C)[C@@](O)(O2)C(=O)C(=O)N2CCCC[C@H]2C(=O)O[C@H]([C@H](C)C[C@@H]2CC[C@H](n3cnnn3)[C@H](OC)C2)CC(=O)[C@H](C)/C=C(\C)[C@@H](O)[C@@H](OC)C(=O)[C@H](C)C[C@H](C)/C=C/C=C/C=C/1C [zotarolimus]
Procedure, shortened: as §1

idasanutlin = compound: COc1cc(C(=O)O)ccc1NC(=O)[C@@H]1N[C@@H](CC(C)(C)C)[C@](C#N)(c2ccc(Cl)cc2F)[C@H]1c1cccc(Cl)c1F [idasanutlin]
Procedure, shortened: as §1

alisertib = compound: COc1cc(Nc2ncc3c(n2)-c2ccc(Cl)cc2C(c2c(F)cccc2OC)=NC3)ccc1C(=O)O [alisertib]
Procedure, shortened: as §1

[2] = compound: COc1cc2nc(-c3cc(F)ccc3O)nc(N[C@@H]3CNC[C@H]3C(C)(C)O)c2cc1OC
Procedure, shortened: as §1

[3] = compound: COc1cccc2cc(-c3nc([C@H]4CC[C@H](C(=O)O)CC4)n4ncnc(N)c34)[nH]c12
Procedure, shortened: as §1

lapatinib = compound: CS(=O)(=O)CCNCc1ccc(-c2ccc3ncnc(Nc4ccc(OCc5cccc(F)c5)c(Cl)c4)c3c2)o1 [lapatinib]
Procedure, shortened: as §1

pictilisib = compound: CS(=O)(=O)N1CCN(Cc2cc3nc(-c4cccc5[nH]ncc45)nc(N4CCOCC4)c3s2)CC1 [pictilisib]
Procedure, shortened: as §1

[4] = compound: CS(=O)(=O)c1ccc(-c2cnc(N)c(C(=O)Nc3ccccc3)n2)cc1
Procedure, shortened: as §1

crizotinib = compound: C[C@@H](Oc1cc(-c2cnn(C3CCNCC3)c2)cnc1N)c1c(Cl)ccc(F)c1Cl [crizotinib]
Procedure, shortened: as §1

[5] = compound: C[C@@H]1COCCN1C2=NC(=NC(=C2)C3(CC3)S(=O)(=O)C)C4=C5C=CNC5=CC=C4
Procedure, shortened: as §1

[6] = compound: C[C@H](C1=CC=C(C=C1)C(=O)NC2=C3C=CNC3=NC=C2)N
Procedure, shortened: as §1

duvelisib = compound: C[C@H](Nc1ncnc2nc[nH]c12)c1cc2cccc(Cl)c2c(=O)n1-c1ccccc1 [duvelisib]
Procedure, shortened: as §1

gandotinib = compound: Cc1cc(Nc2cc(CN3CCOCC3)c3nc(C)c(Cc4ccc(Cl)cc4F)n3n2)n[nH]1 [gandotinib]
Procedure, shortened: as §1

tozasertib = compound: Cc1cc(Nc2cc(N3CCN(C)CC3)nc(Sc3ccc(NC(=O)C4CC4)cc3)n2)n[nH]1 [tozasertib]
Procedure, shortened: as §1

[7] = compound: Cc1cc(SCc2sc(-c3ccc(C(F)(F)F)cc3)nc2C)ccc1OCC(=O)O
Procedure, shortened: as §1

doramapimod = compound: Cc1ccc(-n2nc(C(C)(C)C)cc2NC(=O)Nc2ccc(OCCN3CCOCC3)c3ccccc23)cc1 [doramapimod]
Procedure, shortened: as §1

ispinesib = compound: Cc1ccc(C(=O)N(CCCN)[C@@H](c2nc3cc(Cl)ccc3c(=O)n2Cc2ccccc2)C(C)C)cc1 [ispinesib]
Procedure, shortened: as §1

gefitinib = compound: COc1cc2ncnc(Nc3ccc(F)c(Cl)c3)c2cc1OCCCN1CCOCC1 [gefitinib]
Procedure, shortened: as §1

Measured: log2 fold change

SRC isoform 2 (UniProt P12931)
inactive: [1] 0.197 | filanesib 0.229 | zotarolimus -0.123 | idasanutlin 0.119 | alisertib 0.01 | [2] 0.017 | [3] 0.219 | lapatinib 0.088 | pictilisib 0.113 | [4] -0.248 | crizotinib -0.154 | [5] 0.229 | [6] 0.07 | duvelisib 0.168 | gandotinib -0.056 | tozasertib -0.183 | [7] 0.101 | doramapimod -0.052 | ispinesib -0.068

SLC38A2 (UniProt Q96QD8)
inactive: [1] -0.041 | filanesib -0.205 | zotarolimus 0.048 | idasanutlin 0.011 | alisertib -0.019 | [2] -0.122 | gefitinib -0.099 | [3] 0.097 | lapatinib -0.055 | [4] 0.031 | crizotinib 0.028 | [5] 0.075 | [6] -0.075 | duvelisib 0.068 | tozasertib -0.009 | [7] 0 | doramapimod -0.03 | ispinesib -0.049

SOX5 (UniProt P35711)
UniProt P35711, sequence (P35711 whole entry, looked up): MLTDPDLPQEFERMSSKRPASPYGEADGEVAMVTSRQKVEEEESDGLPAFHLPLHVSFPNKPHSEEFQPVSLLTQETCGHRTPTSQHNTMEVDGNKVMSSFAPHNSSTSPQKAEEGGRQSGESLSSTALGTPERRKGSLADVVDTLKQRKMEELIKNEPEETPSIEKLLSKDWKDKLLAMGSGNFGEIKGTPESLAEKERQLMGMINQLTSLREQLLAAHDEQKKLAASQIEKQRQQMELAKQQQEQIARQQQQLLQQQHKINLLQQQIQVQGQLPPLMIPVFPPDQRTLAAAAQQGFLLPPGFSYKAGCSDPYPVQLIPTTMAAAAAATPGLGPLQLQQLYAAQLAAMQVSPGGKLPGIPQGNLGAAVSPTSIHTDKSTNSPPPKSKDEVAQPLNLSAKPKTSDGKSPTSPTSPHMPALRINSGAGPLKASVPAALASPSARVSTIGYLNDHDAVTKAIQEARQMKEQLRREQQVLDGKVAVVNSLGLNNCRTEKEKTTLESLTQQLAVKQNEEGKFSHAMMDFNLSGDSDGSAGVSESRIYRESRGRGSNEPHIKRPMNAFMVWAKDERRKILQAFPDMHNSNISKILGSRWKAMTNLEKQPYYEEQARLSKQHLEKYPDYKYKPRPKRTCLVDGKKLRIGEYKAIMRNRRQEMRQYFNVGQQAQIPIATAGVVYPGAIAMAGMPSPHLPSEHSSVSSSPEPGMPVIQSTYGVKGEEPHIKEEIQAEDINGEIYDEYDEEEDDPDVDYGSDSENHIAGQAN
inactive: [1] -0.087 | filanesib -0.08 | zotarolimus -0.058 | idasanutlin 0.006 | alisertib -0.089 | [2] -0.055 | gefitinib -0.012 | [3] 0.105 | lapatinib 0.051 | [4] 0.07 | crizotinib 0.046 | [6] 0.041 | tozasertib 0.045 | doramapimod 0.054 | ispinesib 0.004

SYNE2 isoform 2 (UniProt Q8WXH0)
active: gandotinib 0.521
inactive: [1] 0.112 | filanesib 0.048 | zotarolimus -0.057 | idasanutlin -0.185 | alisertib -0.054 | [2] 0.34 | gefitinib 0.078 | [3] -0.004 | lapatinib -0.133 | pictilisib 0.205 | [4] 0.209 | crizotinib -0.009 | [6] 0.429 | duvelisib 0.214 | tozasertib -0.053 | [7] 0.06 | doramapimod 0.046 | ispinesib -0.08

TGFBI (UniProt Q15582)
active: zotarolimus -0.892
inactive: [1] 0.063 | filanesib -0.054 | idasanutlin 0.084 | alisertib -0.012 | [2] -0.003 | gefitinib -0.029 | [3] 0.15 | lapatinib 0.018 | pictilisib -0.083 | [4] -0.021 | crizotinib -0.047 | [5] 0.215 | [6] 0.181 | duvelisib 0.067 | gandotinib -0.451 | tozasertib 0.031 | [7] 0.043 | doramapimod -0.182 | ispinesib -0.159

SNRPB2 (UniProt P08579)
inactive: [1] -0.018 | filanesib 0.057 | zotarolimus -0.035 | idasanutlin 0.021 | alisertib -0.121 | [2] 0.047 | gefitinib -0.021 | [3] -0.006 | lapatinib -0.002 | pictilisib 0.006 | [4] -0.014 | crizotinib 0.02 | [5] -0.024 | [6] 0.008 | duvelisib -0.017 | gandotinib 0.026 | tozasertib -0.008 | [7] -0.048 | doramapimod -0.01 | ispinesib 0.027

SMG1 (UniProt Q96Q15)
UniProt Q96Q15, sequence (Q96Q15 whole entry, looked up): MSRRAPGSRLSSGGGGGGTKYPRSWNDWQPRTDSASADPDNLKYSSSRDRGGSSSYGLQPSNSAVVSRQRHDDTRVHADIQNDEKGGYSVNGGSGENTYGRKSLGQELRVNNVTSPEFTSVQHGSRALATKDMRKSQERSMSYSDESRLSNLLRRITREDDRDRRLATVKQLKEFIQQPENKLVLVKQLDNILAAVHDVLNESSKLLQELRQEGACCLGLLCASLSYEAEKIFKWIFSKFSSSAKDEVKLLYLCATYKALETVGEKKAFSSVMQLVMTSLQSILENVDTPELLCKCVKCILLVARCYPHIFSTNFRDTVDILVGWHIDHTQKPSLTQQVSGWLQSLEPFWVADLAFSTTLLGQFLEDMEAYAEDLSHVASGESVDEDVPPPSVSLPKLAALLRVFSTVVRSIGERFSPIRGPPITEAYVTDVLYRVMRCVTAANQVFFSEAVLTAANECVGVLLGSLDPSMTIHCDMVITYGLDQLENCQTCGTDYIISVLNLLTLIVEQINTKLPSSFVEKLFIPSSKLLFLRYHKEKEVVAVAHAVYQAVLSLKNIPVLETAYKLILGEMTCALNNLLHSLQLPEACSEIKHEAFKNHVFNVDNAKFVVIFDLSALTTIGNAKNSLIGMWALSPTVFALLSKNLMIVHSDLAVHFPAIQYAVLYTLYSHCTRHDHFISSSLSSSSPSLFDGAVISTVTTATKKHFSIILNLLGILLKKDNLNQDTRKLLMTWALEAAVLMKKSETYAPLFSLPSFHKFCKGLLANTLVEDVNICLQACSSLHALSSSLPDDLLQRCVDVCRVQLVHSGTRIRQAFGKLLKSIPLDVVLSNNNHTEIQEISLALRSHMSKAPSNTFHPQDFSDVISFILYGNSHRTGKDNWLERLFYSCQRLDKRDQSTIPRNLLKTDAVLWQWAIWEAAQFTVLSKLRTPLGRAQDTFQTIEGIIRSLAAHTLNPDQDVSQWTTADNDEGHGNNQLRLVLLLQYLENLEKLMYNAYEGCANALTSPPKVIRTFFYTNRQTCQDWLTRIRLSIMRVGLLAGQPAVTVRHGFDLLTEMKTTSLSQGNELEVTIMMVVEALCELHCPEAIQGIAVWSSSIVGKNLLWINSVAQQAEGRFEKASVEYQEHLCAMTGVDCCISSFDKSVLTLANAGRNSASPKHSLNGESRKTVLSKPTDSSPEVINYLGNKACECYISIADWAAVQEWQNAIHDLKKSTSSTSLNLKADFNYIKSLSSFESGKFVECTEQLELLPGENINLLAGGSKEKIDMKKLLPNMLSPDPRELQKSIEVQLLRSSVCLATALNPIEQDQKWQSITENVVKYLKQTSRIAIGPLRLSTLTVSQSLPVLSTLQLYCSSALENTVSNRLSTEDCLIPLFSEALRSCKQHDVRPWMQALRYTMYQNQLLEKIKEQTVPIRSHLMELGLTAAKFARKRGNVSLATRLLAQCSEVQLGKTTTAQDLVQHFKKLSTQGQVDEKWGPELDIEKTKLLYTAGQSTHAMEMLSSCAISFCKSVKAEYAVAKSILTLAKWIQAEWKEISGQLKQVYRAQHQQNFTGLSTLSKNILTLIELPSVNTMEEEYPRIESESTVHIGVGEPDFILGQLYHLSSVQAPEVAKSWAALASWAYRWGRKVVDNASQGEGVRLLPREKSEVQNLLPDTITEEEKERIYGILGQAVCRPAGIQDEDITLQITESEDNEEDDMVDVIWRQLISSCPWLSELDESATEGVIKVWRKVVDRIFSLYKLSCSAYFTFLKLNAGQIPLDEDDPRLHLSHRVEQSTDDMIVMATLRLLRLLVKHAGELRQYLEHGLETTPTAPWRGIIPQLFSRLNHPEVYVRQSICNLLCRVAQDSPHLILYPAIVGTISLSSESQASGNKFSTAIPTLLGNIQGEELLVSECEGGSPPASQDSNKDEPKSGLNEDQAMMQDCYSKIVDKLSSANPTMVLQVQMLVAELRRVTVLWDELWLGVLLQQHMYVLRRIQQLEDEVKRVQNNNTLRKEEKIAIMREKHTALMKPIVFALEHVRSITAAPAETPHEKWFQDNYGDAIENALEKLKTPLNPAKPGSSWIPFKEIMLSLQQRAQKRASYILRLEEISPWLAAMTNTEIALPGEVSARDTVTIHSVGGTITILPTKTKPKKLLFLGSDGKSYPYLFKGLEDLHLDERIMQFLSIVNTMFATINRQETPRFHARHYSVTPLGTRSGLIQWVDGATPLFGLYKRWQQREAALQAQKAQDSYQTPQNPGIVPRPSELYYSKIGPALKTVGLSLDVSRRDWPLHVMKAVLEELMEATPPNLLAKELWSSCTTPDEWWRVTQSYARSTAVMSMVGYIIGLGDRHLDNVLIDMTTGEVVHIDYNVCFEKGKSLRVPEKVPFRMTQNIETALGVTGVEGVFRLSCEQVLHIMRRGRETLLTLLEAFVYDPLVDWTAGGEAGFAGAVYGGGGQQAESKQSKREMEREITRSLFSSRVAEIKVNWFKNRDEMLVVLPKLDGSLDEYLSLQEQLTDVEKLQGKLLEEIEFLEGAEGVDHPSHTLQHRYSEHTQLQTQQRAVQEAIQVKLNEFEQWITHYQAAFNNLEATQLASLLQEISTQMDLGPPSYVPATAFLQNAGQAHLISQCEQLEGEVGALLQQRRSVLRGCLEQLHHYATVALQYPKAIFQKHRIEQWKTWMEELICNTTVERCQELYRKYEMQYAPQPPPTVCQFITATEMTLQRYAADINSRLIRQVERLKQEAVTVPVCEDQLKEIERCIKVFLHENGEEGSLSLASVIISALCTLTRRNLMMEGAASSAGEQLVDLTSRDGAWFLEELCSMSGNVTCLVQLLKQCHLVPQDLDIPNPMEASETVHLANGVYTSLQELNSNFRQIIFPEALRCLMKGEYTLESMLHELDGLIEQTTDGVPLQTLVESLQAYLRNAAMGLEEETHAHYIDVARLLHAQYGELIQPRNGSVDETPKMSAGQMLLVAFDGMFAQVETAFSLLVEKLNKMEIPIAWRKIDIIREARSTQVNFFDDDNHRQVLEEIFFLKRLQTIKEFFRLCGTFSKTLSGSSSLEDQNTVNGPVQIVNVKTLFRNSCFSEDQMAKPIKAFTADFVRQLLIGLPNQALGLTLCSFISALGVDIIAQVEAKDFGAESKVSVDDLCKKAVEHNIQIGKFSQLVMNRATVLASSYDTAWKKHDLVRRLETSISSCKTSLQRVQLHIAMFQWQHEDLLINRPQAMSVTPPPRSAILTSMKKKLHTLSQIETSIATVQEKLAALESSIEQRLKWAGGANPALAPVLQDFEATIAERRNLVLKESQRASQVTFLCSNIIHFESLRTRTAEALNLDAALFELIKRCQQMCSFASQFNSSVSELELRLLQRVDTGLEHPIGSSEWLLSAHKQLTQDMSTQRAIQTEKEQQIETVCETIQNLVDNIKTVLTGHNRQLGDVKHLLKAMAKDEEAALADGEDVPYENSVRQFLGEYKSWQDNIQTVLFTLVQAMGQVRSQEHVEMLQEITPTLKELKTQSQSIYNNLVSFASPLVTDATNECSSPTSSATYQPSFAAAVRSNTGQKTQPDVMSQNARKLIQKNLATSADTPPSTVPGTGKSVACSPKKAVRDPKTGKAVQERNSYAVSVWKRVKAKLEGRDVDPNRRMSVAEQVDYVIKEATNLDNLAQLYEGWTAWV
inactive: [1] -0.142 | filanesib 0.061 | zotarolimus -0.001 | idasanutlin -0.038 | alisertib -0.002 | [2] 0.055 | gefitinib 0.008 | [3] -0.047 | lapatinib 0.003 | pictilisib 0.018 | [4] 0.04 | crizotinib 0.012 | [5] -0.083 | [6] 0.016 | duvelisib 0.02 | gandotinib -0.024 | tozasertib -0.013 | [7] 0.098 | doramapimod 0.051 | ispinesib 0.033

STK38L (UniProt Q9Y2H1)
inactive: [1] -0.007 | filanesib -0.009 | zotarolimus 0.036 | idasanutlin -0.095 | alisertib 0.037 | gefitinib 0.029 | [3] -0.064 | pictilisib 0.05 | [4] 0.028 | crizotinib 0.065 | [5] 0.069 | [6] -0.055 | duvelisib -0.04 | gandotinib -0.105 | tozasertib 0.003 | [7] 0.116 | doramapimod -0.022 | ispinesib -0.093

TBC1D20 isoform 3 (UniProt Q96BZ9)
inactive: [1] 0.026 | filanesib -0.023 | zotarolimus 0.136 | idasanutlin -0.184 | alisertib -0.089 | [2] 0.102 | gefitinib 0.148 | [3] -0.032 | lapatinib -0.03 | pictilisib -0.073 | [4] 0.039 | crizotinib -0.121 | [5] 0.088 | [6] 0.036 | gandotinib -0.078 | doramapimod 0.05 | ispinesib 0.113

SLC27A1 (UniProt Q6PCB7)
inactive: [1] -0.263 | filanesib 0.118 | zotarolimus 0.064 | idasanutlin -0.038 | alisertib 0.004 | [2] 0.069 | gefitinib 0.016 | [3] -0.031 | lapatinib 0.014 | [4] 0.116 | crizotinib 0.123 | [5] 0.016 | [6] -0.099 | duvelisib 0.05 | tozasertib -0.084 | [7] 0.112 | doramapimod 0.062 | ispinesib 0.06

TMBIM6 isoform 2 (UniProt P55061)
inactive: [1] -0.007 | filanesib -0.233 | zotarolimus -0.099 | alisertib -0.27 | gefitinib -0.087 | [3] -0.165 | lapatinib -0.196 | [4] -0.066 | [5] 0.033 | [6] -0.049 | duvelisib 0.046 | tozasertib -0.066 | [7] -0.03 | doramapimod -0.053 | ispinesib -0.407
active: idasanutlin -0.51 | [2] -0.535 | crizotinib -0.451

SLC35A1 (UniProt P78382)
UniProt P78382, sequence (P78382 whole entry, looked up): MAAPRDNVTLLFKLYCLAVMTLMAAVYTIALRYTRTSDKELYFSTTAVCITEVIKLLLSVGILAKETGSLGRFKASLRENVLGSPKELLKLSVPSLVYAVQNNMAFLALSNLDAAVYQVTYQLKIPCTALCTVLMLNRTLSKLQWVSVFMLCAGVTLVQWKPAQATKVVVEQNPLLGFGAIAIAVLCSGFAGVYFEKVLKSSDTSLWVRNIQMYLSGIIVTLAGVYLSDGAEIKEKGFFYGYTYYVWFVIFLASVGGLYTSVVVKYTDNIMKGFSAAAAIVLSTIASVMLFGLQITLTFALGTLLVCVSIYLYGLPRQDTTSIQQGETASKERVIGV
inactive: [1] 0.048 | filanesib -0.021 | zotarolimus -0.138 | idasanutlin -0.051 | alisertib -0.063 | [2] -0.097 | gefitinib 0.06 | [3] 0.06 | lapatinib -0.028 | [4] -0.017 | crizotinib 0.056 | [5] 0.044 | [6] -0.196 | duvelisib -0.005 | tozasertib -0.036 | [7] 0.074 | doramapimod -0.039 | ispinesib 0.04

SLC44A2 isoform 2 (UniProt Q8IWA5)
inactive: [1] 0.018 | filanesib 0.048 | zotarolimus -0.028 | idasanutlin 0.026 | alisertib -0.118 | gefitinib 0.002 | [3] 0.057 | pictilisib 0.13 | [4] 0.019 | crizotinib 0.113 | [5] 0.026 | [6] -0.123 | duvelisib 0.154 | gandotinib -0.017 | tozasertib -0.022 | [7] -0.046 | doramapimod 0.055 | ispinesib 0.069

SLC39A11 (UniProt Q8N1S5)
UniProt Q8N1S5, sequence (Q8N1S5 whole entry, looked up): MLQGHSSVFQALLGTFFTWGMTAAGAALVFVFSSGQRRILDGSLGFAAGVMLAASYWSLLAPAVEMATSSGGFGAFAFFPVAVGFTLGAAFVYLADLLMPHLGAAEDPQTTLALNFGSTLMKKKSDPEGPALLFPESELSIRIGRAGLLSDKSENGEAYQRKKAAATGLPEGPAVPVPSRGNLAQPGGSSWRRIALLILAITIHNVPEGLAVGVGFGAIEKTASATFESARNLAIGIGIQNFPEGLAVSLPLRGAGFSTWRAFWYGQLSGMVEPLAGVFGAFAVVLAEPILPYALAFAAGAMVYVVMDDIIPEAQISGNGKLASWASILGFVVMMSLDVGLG
inactive: [1] -0.014 | filanesib -0.01 | zotarolimus -0.078 | idasanutlin -0.056 | alisertib -0.113 | [2] -0.04 | gefitinib 0.001 | [3] 0.047 | lapatinib -0.038 | pictilisib -0.117 | [4] 0.121 | crizotinib 0.109 | [6] -0.066 | duvelisib -0.085 | gandotinib 0.271 | tozasertib 0.116 | [7] -0.126 | doramapimod 0.009 | ispinesib 0.085

SLC38A7 (UniProt Q9NVC3)
active: ispinesib -0.842
inactive: [1] -0.042 | filanesib -0.098 | zotarolimus 0.095 | idasanutlin -0.077 | alisertib -0.136 | [2] 0.01 | gefitinib 0.035 | [3] 0.069 | lapatinib -0.057 | pictilisib 0.022 | [4] -0.018 | crizotinib -0.449 | [5] 0.045 | [6] -0.009 | gandotinib -0.412 | tozasertib 0.052 | doramapimod 0.035

TATDN2 (UniProt Q93075)
inactive: [1] -0.011 | filanesib 0.002 | zotarolimus 0.006 | idasanutlin 0.012 | [2] -0.015 | gefitinib -0.037 | lapatinib 0.021 | pictilisib -0.016 | [4] 0.002 | crizotinib -0.061 | [5] 0.028 | [6] 0.078 | duvelisib 0.019 | gandotinib 0.106 | tozasertib 0.136 | [7] 0.045 | doramapimod 0.063
